According to the supplement of paper PMC6555819:

Experiments:
Assay in all cases: PBM binding z-score (relative to random genomic background probes); higher = stronger binding; sequences stand for … in GC…GCGATTGACAGCGTAGAATGAAGG
[1] = test system: FXR:RXRa (NR concentration 270 nM, RXRa partner concentration 90 nM)
How it was run: (§1)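 Regression normalization was applied to scanned fluorescence from custom Agilent 4×180K protein-binding microarrays. Before scanning, arrays were incubated 1 h with ligand-free nuclear receptor dimers, and binding was detected with antibodies against each partner (one per run). Binding z-scores use the random background probes as reference.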

[2] = test system: LXRa:RXRa (NR concentration 270 nM, RXRa partner concentration 90 nM)
How it was run: as §1

[3] = test system: LXRa homodimer (NR concentration 270 nM)
How it was run: as §1

[4] = test system: LXRb:RXRa (NR concentration 270 nM, RXRa partner concentration 90 nM)
How it was run: as §1

[5] = test system: LXRb homodimer (NR concentration 270 nM)
How it was run: as §1

[6] = test system: PPARa:RXRa (NR concentration 270 nM, RXRa partner concentration 90 nM)
How it was run: as §1

[7] = test system: PPARg:RXRa (NR concentration 180 nM, RXRa partner concentration 90 nM)
How it was run: as §1

[8] = test system: PPARg:RXRa 270nM:90nM, anti-RXR (NR concentration 270 nM, RXRa partner concentration 90 nM)
How it was run: as §1

[9] = test system: PPARg:RXRa 30nM:10nM, anti-RXR (NR concentration 30 nM, RXRa partner concentration 10 nM)
How it was run: as §1

[10] = test system: PPARg:RXRa 90nM:30nM, anti-RXR (NR concentration 90 nM, RXRa partner concentration 30 nM)
How it was run: as §1

| Sequence | PBM binding z-score [1] | PBM binding z-score [2] | PBM binding z-score [3] | PBM binding z-score [4] | PBM binding z-score [5] | PBM binding z-score [6] | PBM binding z-score [7] | PBM binding z-score [8] | PBM binding z-score [9] | PBM binding z-score [10] |
| --- | --- | --- | --- | --- | --- | --- | --- | --- | --- | --- |
| TCATATAGGTAAACAGGTGACAGTCCGTAAGTTA | 0.832 | 0.858 | 0.306 | 0.84 | -0.213 | 2.24 | 2.52 | 3.35 | 4.16 | 3.91 |
| ATCTCTAGGTAACCAAGTTCAATGAATGCCGAAC | 0.814 | 1.63 | 1.7 | 1.34 | 1.25 | 1.76 | 1.26 | 1.15 | 0.497 | 0.824 |
| ACTATTAGTTGACTTAGTGCAACCGATACGACGC | -0.217 | -0.0103 | -0.0872 | -0.107 | 0.478 | -0.0535 | 0.743 | 0.105 | 0.433 | 0.153 |
| TCTCGGCGGACACGAAAGGTCAGAGCTCGACATC | 1.93 | 3.18 | 2.3 | 2.79 | -0.427 | 2.94 | 0.571 | 1.69 | 1.42 | 1.53 |
| AAAACAGGGTCACTAGGCCAGAGTAGGTACGAAT | 6.63 | 4.02 | -0.0117 | 4 | 0.509 | 6.07 | 8.29 | 7.23 | 4.36 | 6.34 |
| CTTTACGGGTCACTGACAGGTTATAGCATTTGGA | 5.62 | 5.09 | 1.02 | 3.91 | 0.469 | 5.46 | 5.06 | 5.14 | 2.12 | 4.01 |
| CAGCCAAGGTCAGGGCCAGTATAGGAGGAACGTT | 5.13 | 3.08 | -0.277 | 2.25 | -0.506 | 4.22 | 2.73 | 2.77 | 0.584 | 1.61 |
| GCATATAGGTAATACAAGGTGACAGTCCGATTGT | 0.924 | 1.5 | 0.00702 | 0.333 | -0.21 | 1.16 | 1.5 | 1.19 | 0.699 | 0.902 |
| CGTCAAAGTTCAAGGTAAGGTAACAGAAAGCAGC | 6.16 | 5.4 | 2.37 | 3.29 | 0.542 | 4.69 | 4.19 | 4.91 | 1.78 | 3.67 |
| TGAATGAGGTTATAAGATCAGGTAACGTTGCAAA | 1.34 | 1.33 | -0.261 | 1.28 | 0.248 | 2.76 | 1.42 | 1.99 | 1.02 | 1.46 |
| CCTAGCAGGTCAGGGTCACTCAAGCATTTCGCTT | 4.58 | 3.54 | 0.113 | 3.41 | -0.723 | 4.61 | 3.59 | 4.22 | 1.09 | 3.27 |
| CGTCCAAGGTCAATGCTAGGTAAGTGAAAGCATT | 5.28 | 4.48 | 0.161 | 3.61 | 0.552 | 5.13 | 3.69 | 4.15 | 0.806 | 2.86 |
| TCACATAGGTAAATGCTAGGTGAAAGTCCGATCT | 0.401 | 0.564 | -0.036 | 0.378 | -0.343 | 1.03 | 0.475 | 1.83 | 3.11 | 2.49 |
| CCTACTGGGCCAAAGGGCATTGATTCCAATGCTC | 0.0219 | 0.199 | -0.482 | 0.36 | -1.02 | 4.61 | 10.3 | 9.18 | 8.24 | 9.29 |
| CGAACTAGGTCATCCAGGACAGCGAATACATTGA | 4.51 | 2.55 | 0.58 | 2.07 | -0.199 | 4.82 | 7.57 | 6.41 | 4.29 | 5.78 |
| CGTCAAAGTGCAAGGTAACGTAACAGAAAGCAGC | 0.00612 | 0.219 | -0.312 | 0.159 | -0.589 | 0.731 | 0.773 | 0.593 | -0.0711 | 0.326 |
| AGAATGAGGTTATTAAGATCAGGTAATTGCGGTC | 1.7 | 1.73 | 0.77 | 1.33 | 0.187 | 2.49 | 1.38 | 1.96 | 0.716 | 1.09 |
| TCTTGTAGATCAACAGCAGGTTAAGAAAGATCGA | 0.263 | 0.476 | -0.0928 | 0.569 | -0.319 | 0.609 | -0.21 | 1.17 | 2.61 | 1.7 |
| GCGACTGTGGCATCAGCAGGTTACCATAACTTAA | -0.475 | -0.391 | -0.237 | -0.0453 | -0.969 | 0.0749 | 0.0982 | -0.457 | -0.399 | -0.487 |
| CCGACTGGGGCAAGGTTAACATAACGCACAGCCA | 0.315 | 0.681 | -0.0664 | 0.737 | -0.786 | 2.59 | 4.38 | 4.92 | 2.68 | 4.38 |
| GCTTACGGGTCAAACGTTATAGCATGAATAGAAT | 6.35 | 4.13 | -0.166 | 4.02 | 0.282 | 5.72 | 6.02 | 6.15 | 2.96 | 5.31 |
| CCTCGGAGGACAAAAGGAGGTCAGAGCTGCCAGA | 1.18 | 2.12 | 1.26 | 1.34 | -0.602 | 2.71 | 0.706 | 1.21 | -0.33 | 0.651 |
| ATCTCTAGGTAAAAGTTCAGAGAATCCCGAGGAT | 1.14 | 1.55 | 1.43 | 1.03 | 0.872 | 4.35 | 8.44 | 7.88 | 7.79 | 9.43 |
| CAAACTAGGTCGCCGGAAGGTCAAAGTCCGCATG | 3.54 | 4.14 | 2.85 | 3.54 | 0.401 | 4.61 | 5.39 | 4.95 | 2.29 | 4.13 |
